Structures are written as SMILES. Among all 16,000 compounds or so, about 75 (0.5%) were called active. This is one part of a sample in which actives are shown more often than they occur. A number with no mark means an inactive call. Rule as the data show it: active = inhibition above about 30%; inactive = the rest.

Protein phosphatase methylesterase 1 (Homo sapiens), sequence (Q9Y570 whole entry, looked up): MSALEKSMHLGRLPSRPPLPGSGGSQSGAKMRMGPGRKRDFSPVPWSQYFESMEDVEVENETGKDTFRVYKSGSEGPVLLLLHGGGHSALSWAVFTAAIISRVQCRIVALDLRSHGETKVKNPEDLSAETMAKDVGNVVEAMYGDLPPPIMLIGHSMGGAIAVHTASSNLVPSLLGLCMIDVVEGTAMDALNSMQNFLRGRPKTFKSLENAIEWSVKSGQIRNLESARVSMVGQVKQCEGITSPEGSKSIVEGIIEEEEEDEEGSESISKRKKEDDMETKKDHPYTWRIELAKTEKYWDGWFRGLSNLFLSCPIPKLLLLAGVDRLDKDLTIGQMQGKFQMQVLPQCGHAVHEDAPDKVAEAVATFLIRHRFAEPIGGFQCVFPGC

This experiment has as its target Protein phosphatase methylesterase 1 (Homo sapiens) (UniProt Q9Y570). Kind of experiment: Maybridge compound blocking human PME-1 (AID 2291). Conditions: recombinant PME-1, FP-Rh probe fluorescence polarization; at 9 µM; stronger effect = higher value.
With `NC(=O)c1ccccc1OCCOc1ccccc1C(N)=O`, the inhibition (as a rule, the drop in the measured response relative to a control, in per cent) is -1.29%. Under `COc1cccc(/C=N/NC(=S)Nc2cc(C(F)(F)F)cc(C(F)(F)F)c2)c1O` stands 5.97%; under `COc1ccc(-c2csc(-c3cc(C)on3)n2)cc1`, 9.36%; under `CCOC(=O)c1c(-c2ccco2)csc1NC(=O)Nc1ccc(Cl)cc1`, -41.9%. In the case of `O=C(Oc1ccccc1N1CCCCC1)c1sc2ccccc2c1Cl` it was -0.751%; in that of `C/C(=N\NC(N)=S)c1cc2cc(Cl)ccc2o1`, -1.43%; in that of `COc1ccc(COCC(O)CN2CCC(C(N)=O)CC2)cc1` (centres undefined), 1.38%. Consider `CC1(NC(=O)OCc2ccccc2)CC1NC(=O)OCc1ccccc1` (centres undefined), for which the inhibition is -1.61%. For the molecule `O=C1CCN(Cc2ccccc2)C(=O)N1c1ccc2c(c1)CCO2`, the inhibition was 5.14%. `NNC(=O)c1ccc(Cl)cc1Cl`: the inhibition is 15.5%.

On to `N#C/C(=C\N1CCc2ccccc21)S(=O)(=O)c1ccc(C(F)(F)F)cn1`, for which the inhibition was 2.09%.

In the case of `O=C(NNC(=O)C1c2ccccc2Oc2ccccc21)c1cccc(F)c1`, the inhibition was 0.119%. In the case of `CCOC(=O)C(NC(=O)Nc1ccccc1)(Nc1ccccc1OC)C(F)(F)F` (centres undefined) it was -0.9%; in that of `CCOc1cc(-c2cccs2)nc(N)n1`, 0.0895%. Turning to `Cc1nc2cc3c(cc2s1)OCO3`, the inhibition is -0.92%. On to `NC(CC(=O)O)c1ccccc1` (centres undefined), for which the inhibition was 6.22%. With `CC1=NOC(=O)/C1=C\c1ccccc1`, the inhibition was 3.58%. In the case of `Clc1ccc(-c2csc(-c3cnccn3)n2)s1`, the inhibition was -1.61%.

In the case of `CCOC(=O)c1cc(C)nc(Sc2ccccc2NC(=O)Nc2ccc(Cl)cc2)c1C#N`, the inhibition was 25.2%. Under `CCCCC#Cc1cncc(C(=O)NNC(=O)Nc2ccc(Cl)cc2)c1` stands 2.26%; under `CSC(=Nc1ccccc1C(F)(F)F)N1CCCC1`, -2.33%; under `NC(=NC(=O)CCn1c(=O)oc2ccccc21)c1cc(Cl)cc(Cl)c1`, -1.92%.

As for `COC(=O)c1ccccc1-c1c2ccc(=O)cc-2oc2cc(O)ccc12`, the inhibition is 61.2% (active). `O=C(O)/C=C/C(=O)Nc1ccc(NC(=O)c2ccccc2O)cc1`: the inhibition is -5.93%. Regarding `Cc1ccc(/C=c2\sc3nc4ccccc4n3c2=O)o1`, the inhibition was 7.34%. In the case of `Cc1ccc2oc(=O)n(CC/C(N)=N/OC(=O)c3ccc(C(F)(F)F)nc3C)c2c1` it was 4.33%; in that of `COc1cccc(C(=O)c2sc3nsc(SCc4ccc(F)cc4)c3c2N)c1`, -5.96%. As for `OC(c1ccncc1)c1c[nH]c2ccccc12` (centres undefined), the inhibition is -0.868%.

Consider `O=C(NCc1cccnc1)c1cnc2ccccc2n1`, for which the inhibition is 3.18%. In the case of `Oc1ccccc1C=Nc1ccc(F)cc1` it was -4.6%; in that of `CS(=O)(=NC(=O)c1cc2ccccc2o1)c1ccc(Cl)cc1` (centres undefined), 4.96%.

`O=C1CC(c2ccccc2)C(=O)N1Cc1cccs1` (centres undefined): the inhibition was -0.212%.

Take `CCCC1NC(=O)NC(C)=C1C(=O)OCC` (centres undefined): the inhibition is -4.5%. Under `COCn1nnc2ccccc21` stands 0.294%; under `CCCCCCCCc1ccc(C(=O)O)cc1`, 1.13%; under `O=C(O)CCc1cccnc1`, 5.03%. Under `COCCOc1ccc(NC(=S)N2CCOCC2)cc1` stands -0.885%. On to `CC1CN=C(N(Cc2cccnc2)C(=O)Nc2ccc(Cl)c(Cl)c2)S1` (centres undefined), for which the inhibition is -62.8%. In the case of `Cc1nc(-c2nnc(SCC(=O)c3ccc(F)cc3)n2C)cs1` it was 3.93%. In the case of `NNC(=O)CSc1nnc(-c2ccccc2)n1-c1ccccc1` it was 3.4%; in that of `CCCCOC(=O)c1ccc(-c2ccccn2)s1`, 5.14%; in that of `COc1ccc(-c2nnc(SCC(O)C(F)(F)F)n2-c2cccc(OC)c2)cc1` (centres undefined), 1.14%. Take `Cc1cc(C)n(/N=c2\sc(-c3ccccc3)cn2C2CC3C=CC2C3)c(=O)c1C#N` (centres undefined): the inhibition was 1.38%.

Turning to `OC(COc1ccc(F)cc1)(c1ccccc1)c1ccccc1`, the inhibition is 2.52%. Under `COC(=O)c1sccc1Oc1ccc(Cl)cc1[N+](=O)[O-]` stands 2.05%; under `O=C(O)CSC(SCC(=O)O)c1ccc2c(c1)OCO2`, -0.753%. Under `Cc1cc(NCc2cccnc2)no1` stands 1.95%; under `Cn1cnc([N+](=O)[O-])c1N1CCN(C(c2ccccc2)c2ccccc2)CC1`, 0.986%; under `COc1ccc(CCNCC(O)Cn2ccc3ccccc32)cc1OC` (centres undefined), -0.35%.

Consider `COc1ccc(CCN=C(C)c2cc(Cl)cc(Cl)c2O)cc1OC`, for which the inhibition was 0.059%. Under `O=C(NC(=S)Nc1nc(-c2ccc(Cl)cc2)cs1)C1CC1` stands -13.9%; under `Cc1nc(C(F)(F)F)ccc1C(=O)NC1CCCc2ccccc21` (centres undefined), 1.46%; under `COc1cc(NC(=O)COc2cc(Cl)c(Cl)cc2Cl)cc(OC)c1OC`, -4.1%. Under `CC(C)S(=O)(=O)/C(C#N)=C/c1ccccc1OC(F)(F)F` stands 2.58%; under `CCOC(=O)/C(C#N)=C/N/S(C)=N/N=C/c1ccc(N(C)C)cc1` (centres undefined), 4.21%; under `COc1ccccc1C1CCN(c2ccc([N+](=O)[O-])cn2)CC1`, 3.68%. Under `Cn1cc(Br)c(-c2cccc(NC(=O)c3ccccc3Cl)c2)n1` stands 5.94%. With `CCOC(=O)c1c(C)nn(-c2ncccc2NC(=O)Nc2cccc(Cl)c2Cl)c1C`, the inhibition was 37.4% (active). Take `Cc1ccc2oc(-c3cccs3)nc2c1`: the inhibition was 2.37%.

For the molecule `CN(Cc1nnc(-c2ccc3ccccc3c2)o1)c1nnc(C(F)(F)F)s1`, the inhibition was 3.28%. Under `O=S(=O)(c1ccc2c(c1)OCCO2)N1CCN(c2ccc(C(F)(F)F)cn2)CC1` stands 27.1%.

On to `O=C(Nc1ccc(OCc2ccccc2)cc1)OCC1CN(Cc2ccccc2)CCO1` (centres undefined), for which the inhibition is 5.09%.

As to `Cc1cccc(Cl)c1NC(=S)NCCNC(=O)OC(C)(C)C`, the inhibition is -2.72%. In the case of `OC(CN1CCN(c2ccc(C(F)(F)F)cn2)CC1)c1ccc2c(c1)OCCO2` (centres undefined) it was -3.57%.

Values taken from PubChem BioAssay AID2291 (The Scripps Research Institute Molecular Screening Center, 2010).
